For seven compounds, growth results are on record in the supplement of paper PMC9262897, “Low-cost anti-mycobacterial drug discovery using engineered E. coli” (Nature Communications, 2022).

Counter-ions that a name gives are not always drawn. ± gives the standard deviation of the averaged measurements.

Common to all, as to test: growth (OD600 after 10 h); higher = more growth (less inhibition)
Assay [1] relates to E. coli TESEC Alr+ wild-type control. Conditions: compound 0.1 mM; raw OD600 reference: median of DMSO wells 0.241, cell-free background 0.041. On the procedure: (§1)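 TESEC Mtb Alr E. coli, or the Alr+ wild-type control, in 384-well plates with Prestwick library compounds at 0.1 mM and 1% DMSO, across arabinose induction levels of 1E3 to 1E7 nM. Growth is read as OD600 after 10 h at 37 °C in triplicate biological replicates.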

The test system of assay [2] is E. coli TESEC Mtb Alr. Particulars: compound 0.1 mM. On the procedure:
as §1

The next assay has as its system E. coli TESEC Mtb Asd. Conditions: compound 0.1 mM. On the procedure:
(§2)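 TESEC E. coli strains in which the native enzyme is deleted and replaced by arabinose-inducible Mtb Asd, DapB, CysH or TrpD, each grown in its selective medium. Strains were screened against the Prestwick library at 0.1 mM and 1% DMSO in 384-well format at low and high arabinose induction. Growth is read as OD600 after 10 h in triplicate.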

In a further assay the test system is E. coli TESEC Mtb DapB. Conditions: compound 0.1 mM. The method, then:
as §2

For assay [3], the system named is E. coli TESEC Alr+ wild-type control. Particulars: compound 0.1 mM; raw OD600 reference: median of DMSO wells 0.49, cell-free background 0.052. On the procedure:
(§3)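 TESEC Mtb Alr E. coli (ΔaraC ΔtolC ΔentC Δalr ΔdadX, arabinose-inducible Mtb Alr) or the Alr+ wild-type control strain, grown in defined M9-fructose medium without D-alanine in 96-well plates with Prestwick library compounds at 0.1 mM and 1% DMSO. Low Alr induction is 0.1 µM arabinose and high induction is 10 mM arabinose.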

Assay [4] concerns E. coli TESEC Mtb Alr. Conditions: compound 0.1 mM. The method, then: as §3
This is another data set of the same source.

Setting [5] is: arabinose 1000 nM, raw OD600 reference: median of DMSO wells 0.294, cell-free background 0.041.
The mark [6] stands for this setting: arabinose 10000 nM, raw OD600 reference: median of DMSO wells 0.264, cell-free background 0.041.
Where [7] appears, read: arabinose 100000 nM, raw OD600 reference: median of DMSO wells 0.201, cell-free background 0.041.
[8] abbreviates: arabinose 1000000 nM, raw OD600 reference: median of DMSO wells 0.193, cell-free background 0.041.
Where [9] appears, read: arabinose 10000000 nM, raw OD600 reference: median of DMSO wells 0.146, cell-free background 0.041.
Where [10] appears, read: arabinose induction (level): High, raw OD600 reference: median of DMSO wells 0.331, cell-free background 0.041.
[11] abbreviates: arabinose induction (level): Low, raw OD600 reference: median of DMSO wells 0.417, cell-free background 0.041.
[12] abbreviates: arabinose induction (level): High, raw OD600 reference: median of DMSO wells […], cell-free background 0.041.
The mark [13] stands for this setting: arabinose induction (level): Low, raw OD600 reference: median of DMSO wells 0.227, cell-free background 0.041.
Where [14] appears, read: arabinose 100 nM, raw OD600 reference: median of DMSO wells 0.413, cell-free background 0.052.
The mark [15] stands for this setting: arabinose 10000000 nM, raw OD600 reference: median of DMSO wells […], cell-free background 0.052.

For the compound `CN[C@H]1CC[C@@H](c2ccc(Cl)c(Cl)c2)c2ccccc21` [Sertraline], the growth in assay [1] came to 0.0407 ± 0.00036; with E. coli TESEC Mtb Alr [2] (setting [5]) it was 0.0417 ± 0.0013; in the assay on E. coli TESEC Mtb Alr [2] (setting [6]), 0.0403 ± 0.0019; in the assay on E. coli TESEC Mtb Alr [2] (setting [7]), 0.0432 ± 0.0016; in the assay on E. coli TESEC Mtb Alr [2] (setting [8]), 0.0393 ± 0.0007; with E. coli TESEC Mtb Alr [2] (setting [9]), 0.0414 ± 0.00047. The growth in the assay with E. coli TESEC Mtb Asd (setting [10]) came to 0.0545 ± 0.0057; with E. coli TESEC Mtb Asd (setting [11]), 0.0508 ± 0.0037; in the assay with E. coli TESEC Mtb DapB (setting [12]) it was 0.0504 ± 0.00093; with E. coli TESEC Mtb DapB (setting [13]) it was 0.0522 ± 0.0014; in assay [3], 0.0502 ± 0.00068; in the assay on E. coli TESEC Mtb Alr [4] (setting [14]), 0.392 ± 0.036. For the same compound, the growth in the assay on E. coli TESEC Mtb Alr [4] (setting [15]) stood at 0.0517 ± 0.00092.
As to `CC/C(=C(/CC)c1ccc(O)cc1)c1ccc(O)cc1` [Diethylstilbestrol], the growth in assay [1] was found to be 0.0422 ± 0.0023; in the assay with E. coli TESEC Mtb Alr [2] (setting [5]), 0.04 ± 0.0015; with E. coli TESEC Mtb Alr [2] (setting [6]), 0.0413 ± 0.0044; in the assay with E. coli TESEC Mtb Alr [2] (setting [7]), 0.0436 ± 0.0041; with E. coli TESEC Mtb Alr [2] (setting [8]), 0.0394 ± 0.00096; with E. coli TESEC Mtb Alr [2] (setting [9]), 0.0457 ± 0.0042. In addition, the growth in the assay on E. coli TESEC Mtb Asd (setting [10]) was 0.169 ± 0.011; with E. coli TESEC Mtb Asd (setting [11]), 0.0743 ± 0.016; in the assay with E. coli TESEC Mtb DapB (setting [12]) it was 0.171 ± 0.013; in the assay with E. coli TESEC Mtb DapB (setting [13]), 0.198 ± 0.012; in assay [3], 0.0495 ± 0.0011; with E. coli TESEC Mtb Alr [4] (setting [14]) it was 0.0551 ± 0.0059. The same compound showed a growth in the assay with E. coli TESEC Mtb Alr [4] (setting [15]) of 0.0557 ± 0.0043.
For `NC(=O)c1ncn([C@@H]2O[C@H](CO)[C@@H](O)[C@H]2O)n1` [Ribavirin], the growth was 0.17 ± 0.02 in assay [1]; 0.0986 ± 0.0022 in the assay with E. coli TESEC Mtb Alr [2] (setting [5]); 0.0798 ± 0.0011 with E. coli TESEC Mtb Alr [2] (setting [6]); 0.117 ± 0.0028 with E. coli TESEC Mtb Alr [2] (setting [7]); 0.0816 ± 0.0003 with E. coli TESEC Mtb Alr [2] (setting [8]); 0.106 ± 0.0017 with E. coli TESEC Mtb Alr [2] (setting [9]). In addition, the growth with E. coli TESEC Mtb Asd (setting [10]) came out at 0.404 ± 0.036; in the assay with E. coli TESEC Mtb Asd (setting [11]), 0.426 ± 0.071; with E. coli TESEC Mtb DapB (setting [12]), 0.196 ± 0.021; in the assay with E. coli TESEC Mtb DapB (setting [13]), 0.203 ± 0.025; in assay [3], 0.54 ± 0.043; with E. coli TESEC Mtb Alr [4] (setting [14]), 0.415 ± 0.046. Moreover, the growth in the assay on E. coli TESEC Mtb Alr [4] (setting [15]) came to 0.24 ± 0.021.
`C=C1C(=O)O[C@H]2[C@H]1CC/C(C)=C/CC[C@@]1(C)O[C@@H]21` [Parthenolide]: the growth in assay [1] was found to be 0.157 ± 0.0041; in the assay with E. coli TESEC Mtb Alr [2] (setting [5]), 0.303 ± 0.0032; with E. coli TESEC Mtb Alr [2] (setting [6]), 0.27 ± 0.0042; in the assay with E. coli TESEC Mtb Alr [2] (setting [7]), 0.232 ± 0.014; with E. coli TESEC Mtb Alr [2] (setting [8]), 0.185 ± 0.0044; in the assay with E. coli TESEC Mtb Alr [2] (setting [9]) it was 0.157 ± 0.0078. Also, the growth with E. coli TESEC Mtb Asd (setting [10]) is 0.155 ± 0.0046; with E. coli TESEC Mtb Asd (setting [11]), 0.269 ± 0.036; in the assay with E. coli TESEC Mtb DapB (setting [12]), 0.2 ± 0.0037; in the assay on E. coli TESEC Mtb DapB (setting [13]), 0.224 ± 0.022; in assay [3] it was 0.488 ± 0.038; with E. coli TESEC Mtb Alr [4] (setting [14]), 0.404 ± 0.013. In the assay with E. coli TESEC Mtb Alr [4] (setting [15]), this compound yielded a growth of 0.316 ± 0.02.
With `CCN1CCCC(OC(=O)C(c2ccccc2)c2ccccc2)C1` (stereo unspecified) [Piperidolate hydrochloride], the growth in assay [1] came out at 0.18 ± 0.0021; with E. coli TESEC Mtb Alr [2] (setting [5]), 0.264 ± 0.0065; in the assay with E. coli TESEC Mtb Alr [2] (setting [6]) it was 0.259 ± 0.012; with E. coli TESEC Mtb Alr [2] (setting [7]), 0.161 ± 0.01; with E. coli TESEC Mtb Alr [2] (setting [8]), 0.157 ± 0.0096; with E. coli TESEC Mtb Alr [2] (setting [9]), 0.136 ± 0.0042. Moreover, the growth with E. coli TESEC Mtb Asd (setting [10]) stood at 0.176 ± 0.025; in the assay with E. coli TESEC Mtb Asd (setting [11]) it was 0.428 ± 0.14; in the assay with E. coli TESEC Mtb DapB (setting [12]), 0.178 ± 0.018; with E. coli TESEC Mtb DapB (setting [13]), 0.182 ± 0.0083; in assay [3], 0.555 ± 0.023; in the assay on E. coli TESEC Mtb Alr [4] (setting [14]), 0.4174 ± 0.0019. In addition, in the assay with E. coli TESEC Mtb Alr [4] (setting [15]), the growth stood at 0.329 ± 0.011.
On to `CC1COc2c(N3CCN(C)CC3)c(F)cc3c(=O)c(C(=O)O)cn1c23` (stereo unspecified) [Ofloxacin], for which the growth in assay [1] was 0.04363 ± 5.8e-05; in the assay on E. coli TESEC Mtb Alr [2] (setting [5]) it was 0.0426 ± 0.00057; in the assay with E. coli TESEC Mtb Alr [2] (setting [6]), 0.03877 ± 0.00015; in the assay with E. coli TESEC Mtb Alr [2] (setting [7]), 0.0435 ± 0.0001; in the assay on E. coli TESEC Mtb Alr [2] (setting [8]) it was 0.03957 ± 0.00029; in the assay with E. coli TESEC Mtb Alr [2] (setting [9]), 0.044 ± 0.0001. Further, the growth was 0.0587 ± 0.0023 with E. coli TESEC Mtb Asd (setting [10]); 0.0597 ± 0.0025 in the assay with E. coli TESEC Mtb Asd (setting [11]); 0.0501 ± 0.0018 in the assay with E. coli TESEC Mtb DapB (setting [12]); 0.05347 ± 0.00015 with E. coli TESEC Mtb DapB (setting [13]); 0.0509 ± 0.00059 in assay [3]; 0.0542 ± 0.0012 with E. coli TESEC Mtb Alr [4] (setting [14]). This compound registered a growth in the assay with E. coli TESEC Mtb Alr [4] (setting [15]) of 0.05103 ± 0.00031.
On to `CSc1ccc2c(c1)C(N1CCN(C)CC1)Cc1ccccc1S2` (stereo unspecified) [Methiothepin maleate], for which the growth was found to be 0.0405 ± 0.00044 in assay [1]; 0.0412 ± 0.0021 in the assay with E. coli TESEC Mtb Alr [2] (setting [5]); 0.0394 ± 0.00042 with E. coli TESEC Mtb Alr [2] (setting [6]); 0.04073 ± 0.00025 with E. coli TESEC Mtb Alr [2] (setting [7]); 0.03917 ± 5.8e-05 in the assay on E. coli TESEC Mtb Alr [2] (setting [8]); 0.0411 ± 0.0013 with E. coli TESEC Mtb Alr [2] (setting [9]). The growth is 0.0562 ± 0.0036 in the assay on E. coli TESEC Mtb Asd (setting [10]); 0.0503 ± 0.0057 in the assay on E. coli TESEC Mtb Asd (setting [11]); 0.0514 ± 0.00083 in the assay with E. coli TESEC Mtb DapB (setting [12]); 0.0485 ± 0.00094 in the assay with E. coli TESEC Mtb DapB (setting [13]); 0.04833 ± 0.00021 in assay [3]; 0.293 ± 0.21 in the assay on E. coli TESEC Mtb Alr [4] (setting [14]). In the assay on E. coli TESEC Mtb Alr [4] (setting [15]), this compound came in with a growth of 0.0516 ± 0.00053.
